# This excerpt belongs to a sample that is enriched for hits.
# LmPK inh: blocks Leishmania mexicana pyruvate kinase activity; purified LmPK, Kinase-Glo ATP luminescence, 1 h; Potency, µM (top dose mostly 57.5 µM), for the others: at the highest dose activity change, negative = inhibition, usual class: inhibitors; 290,000 tested, 0.37% active; AID 1721; further: potency means the concentration at half of the fitted maximal effect; on the % scale 0 is the no-effect control and ±100 the full control effect
#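 ATP generated from ADP (0.1 mM) and PEP (0.5 mM) by 0.1 nM LmPK over 1 h at room temperature (pH 7.2 imidazole buffer) was detected by coupled luciferase luminescence. Values were normalized to uninhibited and no-enzyme wells.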
# CHX counter: affects cycloheximide protein synthesis inhibition readout, counter-screen; cell reporter, cycloheximide protein synthesis inhibition counterscreen; 300,000 tested, 12% active; max response, %; in the data active means max response mostly above about 13%, no sharp cut-off; inactive means mostly below about 14%; further: read at 38.3 µM for the half of the compounds with a filed dose; 0% is about no effect
# RE007 growth inh: less growth of the S. pombe RE007 Vpr strain; S. pombe RE007 Vpr strain, BacTiter-Glo ATP luminescence, 24 h; Potency, µM (series often up to 92.2 µM), for the others: at the top dose activity change, negative = less growth, actives largely listed as inhibitors; 360,000 tested, 0.21% active; active means well fitted falling curve with a large enough effect; inconclusive means small, poorly fitted or top-dose-only effect; inactive means no such curve, though single readings can be large or run the other way; further: potency means the concentration at half of the fitted maximal effect; on the % scale 0 is the no-effect control and ±100 the full control effect; nearly all actives have a fitted effect of over 50% in size
#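 Fission yeast strain RE007, carrying one chromosomally integrated HIV-1 vpr copy, was seeded at OD 0.01 in PMG+AL medium with 23 nL pinned compound. After 24 h at 30 °C and 99% humidity, viability was read by BacTiter-Glo luminescence.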
# FBPA Giardia inh: inhibitors of Giardia lamblia fructose-1,6-bisphosphate aldolase | AID 2451 | purified Giardia FBPA | 290,000 tested, 0.71% active | A8B2U2 | Potency, µM (series often up to 59.6 µM), for the others: top-dose activity, negative = inhibition, hits mostly inhibitors; further: potency means the concentration at half of the fitted maximal effect; on the % scale 0 is the no-effect control and ±100 the full control effect; nearly all actives have a fitted effect of over 55% in size
# Target sequence (A8B2U2 whole entry, looked up): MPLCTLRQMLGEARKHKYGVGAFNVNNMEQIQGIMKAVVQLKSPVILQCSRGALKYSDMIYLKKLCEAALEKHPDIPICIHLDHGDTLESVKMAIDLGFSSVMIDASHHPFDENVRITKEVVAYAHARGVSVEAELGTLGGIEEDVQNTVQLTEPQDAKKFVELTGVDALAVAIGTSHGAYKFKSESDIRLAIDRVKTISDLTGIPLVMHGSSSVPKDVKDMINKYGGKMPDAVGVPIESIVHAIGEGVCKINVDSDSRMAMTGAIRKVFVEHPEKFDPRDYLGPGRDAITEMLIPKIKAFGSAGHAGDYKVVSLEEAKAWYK
#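 40 nM FBPA preincubated 10 min at RT with compound (up to 57.5 uM final), then substrate plus GAPDH/TPI/NAD/arsenate coupling and diaphorase/resazurin added. Fluorescence read after 20 min at RT, 525/598 nm.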
# TbPYK inhibitor: inhibitors of Trypanosoma brucei pyruvate kinase. Potency, µM (titrated, usually from 76.8 µM), without a hit: at the highest dose activity, negative = inhibition, actives largely listed as inhibitors. TbPYK enzyme, Kinase-Glo Plus ATP luminescence, 45 min. 410,000 tested, 0.12% active. Q57TT1; further: potency means the concentration at half of the fitted maximal effect; on the % scale 0 is the no-effect control and ±100 the full control effect; nearly all actives have a fitted effect of over 50% in size
#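 TbPYK + substrate in 50 mM TEA pH 7.2, 100 mM KCl, 10 mM MgCl2, 0.05% BSA, 0.01% Tween-20; cpd pinned; ADP 130 uM final; 45 min RT; Kinase-Glo Plus 10 min; luminescence endpoint.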
# Shiga toxin inh: inhibitors of Shiga toxin in Vero cells; AID 2315; Vero cells, Shiga toxin protein synthesis inhibition reporter; 290,000 tested, 9.2% active; inhibition, % at 38.7 µM; in the data active means inhibition mostly above about 28%, no sharp cut-off; inactive means mostly below about 43%; further: 0% is about no effect
# An asterisk follows results filed as active; u = inconclusive; x = not tested or not shown; + = active, no number; [ ] = dose if it differs, or a comment. Unless noted, the call rests on the fitted dose curve; in most records, active means well fitted curve in the direction sought with a large enough effect; inconclusive means small, poorly fitted or top-dose-only effect, or another doubt; inactive means no such curve, though single readings can be large; an effect the other way counts as inactive or inconclusive.
SMILES,LmPK inh,CHX counter,RE007 growth inh,FBPA Giardia inh,TbPYK inhibitor,Shiga toxin inh
Cc1ccc(C)c(N2CCN(C(=O)CN3C(=O)CSc4c3c(C)nn4-c3ccccc3)CC2)c1,x,x,x,x,-3%,x
O=C1/C(=C/c2cccnc2)SC(=S)N1CC1CCCO1 (configuration not stated),-1%,-2,6%,4%,-3%,12
O=C(Nc1sc2c(c1C(=O)NCCCO)CCCC2)c1ccccc1,1%,6,-16%,10%,-5%,14
COc1ccc(-c2noc(CCc3ccccc3)n2)cc1,-1%,23*,-1%,-4%,0%,88*
Nc1ccc(-c2nc3ncccc3o2)cc1,-8%,34*,-10%,4%,2%,31*
CCOC(=O)CNc1ccc(OC(F)(F)F)cc1,5%,2,0%,3%,1%,2
CC(C)(C)C(=O)Nc1nc2cc3c(cc2s1)OCO3,9%,37*,0%,1%,-1%,71*
CCc1ccc(OCC(=O)Nc2c(C(=O)c3ccc(Br)cc3)oc3ccccc23)cc1,x,x,x,x,6%,x
O=C(NC1=NCCS1)C1COc2ccccc2O1 (configuration not stated),16µM*,-8,-2%,4%,-20%,-24
COc1ccc(-c2csc(N)n2)cc1F,-9%,39*,-19%,2%,-1%,64*
COc1ccc2occ(C(=O)c3ccccc3)c2c1,-6%,38*,-20%,1%,-5%,66*
COc1ccc2c(c1)O[C@@H](c1ccc3c(c1)OCO3)[C@H](OC(=O)Nc1cc(OC)c(OC)c(OC)c1)C2=O,1%,15*,x,-12%,x,36*
O=C(c1ccc(-c2ccc([N+](=O)[O-])cc2)o1)N1CCCCC1,-10%,43*,-16%,-2%,-9%,93*
O=C(Cn1c(=O)n(Cc2ccco2)c(=O)c2ccccc21)Nc1cccc(Cl)c1,5%,23*,7%,3%,-10%,31*
CN(C)c1ncc2nc(-c3ccc(F)cc3)c(=O)n(CCC#N)c2n1,x,x,x,0%,0%,x
Clc1ccc(Sc2cnc3ccccc3n2)cc1,-1%,38*,-16%,5%,-1%,85*
O=C(N/N=C/c1ccccc1OCc1ccccc1)c1cccs1,2%,42*,-4%,1%,-3%,+
COc1ccc(CC(=O)NCC2CCCN(Cc3ccccc3Cl)C2)cc1 (configuration not stated),-4%,-3,-7%,18%,4%,-8
Fc1ccc(F)c(C2=NNC(=Nc3ccccc3F)SC2)c1,-9%,130*,-11%,-2%,-3%,150*
O=C(Oc1ccc(/C=N/NC(=O)c2ccccn2)cc1)c1cccc(Br)c1,3%,28*,8%,x,1%,59*
CC(=Nc1ccccc1O)c1sc2ccccc2c1O,4%,33*,u,-12%,2%,67*
O=C(CSc1ncccc1C(=O)Oc1ccccc1Cl)Nc1ccc(C(F)(F)F)cc1Cl,x,x,x,x,-5%,x
CC(C)(C)OC(=O)N/N=C\c1ccc(OC(=O)c2cccs2)cc1,3%,15,4%,0%,-10%,97*
Cc1ccc(Nc2nc(CSc3nnc(-c4cccs4)o3)cs2)cc1,3%,48*,-5%,-20%,0%,74*
Cc1cc2nc(-c3ccc(OCc4ccccc4C)cc3)cc(C(F)(F)F)n2n1,x,x,x,x,-6%,x
SMILES,LmPK inh,CHX counter,RE007 growth inh,FBPA Giardia inh,TbPYK inhibitor,Shiga toxin inh
Cc1cccc(C(=O)Nc2cccc(OCc3cc(=O)n4cccc(C)c4n3)c2)c1,x,x,x,x,-3%,x
CC(C)=CC(=O)Nc1nnc(C)s1,-7%,16*,21%,-1%,-4%,25*
CCCn1c(=O)c2sccc2n2c(CCCC(=O)Nc3ccc(Oc4ccc(Cl)cc4)cc3)nnc12,x,x,x,x,6%,x
C/C(N)=C(/C#N)C(=O)COC(=O)CNC(=O)c1ccc(Cl)cc1Cl,-1%,13*,2%,-3%,0%,68*
CC(=O)NCCNc1ccnc(-c2ccccc2C)n1,x,x,x,-1%,x,x
O=C(c1cc(COc2ccc(F)cc2Cl)on1)N(CCO)Cc1cccs1,-10%,20*,1%,x,1%,49
COc1cc(/C=N/Nc2ccccn2)ccc1OCC(C)C,-5%,34*,0%,1%,-6%,62*
COCC(=O)N1CCC2(CC1)CN(C(=O)Nc1ccccc1)C2,x,x,x,4%,4%,x
Cc1ccc(C(=O)NC2CCCCC2)cc1,-15%,31*,11%,x,3%,29
CCOC(=O)c1cc(-c2ccccc2)n(CCC(=O)Nc2nc3c(C)cccc3s2)c1C,x,x,x,x,6%[15.4 µM],x
Cc1ccc(NC(=O)c2cc3ccccn3n2)cc1F,x,x,x,x,3%,x
O=C(NNc1nc2c(F)cc(F)cc2s1)c1ccccc1,4%,11,8%,3%,-11%,6
CCN(CC)C(=O)COc1cc(C)c(Cl)c(C)c1,5%,-2,11%,-5%,-3%,-4
O=C(C=Cc1cccc(Cl)c1)c1ccccc1,x,x,u,x,-1%,x
CCN(CCCCOC(=O)c1ccc(OC)c(OC)c1)[C@@H](C)Cc1ccc(OC)cc1,x,x,x,1%[21.7 µM],1%[33.2 µM],x
N#Cc1cn(-c2ccccc2)nc1-c1ccc2c(c1)OCCO2,2%,24*,12%,7%,-3%,64*
CC(C)c1ccc(NC(=O)C2(C)Cc3ccccc3C(=O)O2)cc1 (configuration not stated),x,x,x,x,-2%,x
Cc1cc(C)nc(SCC(=O)OCC(=O)Nc2nc3ccccc3s2)n1,3%,22*,14%,-1%,6%,14*
Cc1c(Cl)cccc1NC(CC(=O)c1ccccc1)C(=O)OCC(=O)c1cccs1 (configuration not stated),12%,23*,u,-1%,-6%,81*
COc1cccc(-n2cc(C(=O)Oc3ccc(F)cc3)c3ccccc3c2=O)c1,x,x,x,x,1%,x
CCCn1c(=O)c2sccc2n2c(CCCC(=O)NC3CCCCC3)nnc12,x,x,x,x,1%,x
CCOC(=O)c1ccccc1NC(=O)CSc1cn(CC(=O)N2CCCCC2)c2ccccc12,x,x,x,x,-11%,x
C[C@@](N)(Cc1ccc(O)c(O)c1)C(=O)O,x,x,x,22µM*,x,x
O=C(CCCNC(=O)c1ccc(Cl)cc1)NCc1ccccc1Cl,-6%,-2,-1%,8%,-2%,7
O=C(NCc1cccs1)c1ccc([N+](=O)[O-])cc1,-2%,10,-3%,0%,-9%,-12
COc1ccc2c(=O)c(-c3nc(C)cs3)coc2c1,u,45*,-20%,4%,-14%,79*
O=C(CSc1cccs1)Nc1ccc(Cl)cc1,1%,54*,10%,-1%,3%,50*

# Bioassay records (PubChem)
